This is one part of the list. How many sequences the whole screen found active is unknown.
B1: VH:VL chains; a variant is named by its letters at X, in order (parent)
chain 1: QVQLVQSGAEVKKPGASVKVSCKASGYTFTDYXMHWVRQAPGQGLEWMGXVNPNXXXTTYNQKFEGRVTMTTDTSTSTAYMELRSLRSDDTAVYYCARXNXLDXWGQGTTVTVSS
chain 2: DIQMTQSPSSLSASVGDRVTITCSVSSSVSSIYLHWYQQKPGKAPKLLIYSTSNLASGVPSRFSGSGSGTDFTLTISSLQPEDFATYYCQVYSGYPLTFGGGTKVEIK

Variants of: B1
Experiment: yeast display scFab, FACS + sequencing
Conditions: with MET
How it was run: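 Heavy-chain CDR mutant scFab yeast surface library, enriched by two magnetic rounds on HGFR-Fc-coated Protein A beads and then by FACS. Cells were labelled with 1 nM HGFR-Fc in PBSB with 1% milk and anti-Myc for 3 h at room temperature, and the top 50% antigen-positive cells were gated. Round-3 sorted and input populations were deep sequenced in two replicates. Antigen binding call: positive if a sequence occurred in both antigen-positive samples, negative if it occurred only in input.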

DTTKGDVV was tested. Which antigen binding call did it give?
Its antigen binding call is “no binding”.

Which antigen binding call does the source give for DEGGTSSA here?
Its antigen binding call is “no binding”.

How did the antigen binding call turn out when DTTRADVD was run?
The antigen binding call was “no binding”.

Which antigen binding call does the source give for DRTGDSSS here?
Its antigen binding call is “binds”.

With DRGGDSLD as the variant, how does the antigen binding call read?
The antigen binding call was “no binding”.

For DRGGDDGS, which antigen binding call is on record?
The antigen binding call was “no binding”.

Which antigen binding call does the source give for DATGGSSS here?
The antigen binding call was “no binding”.

DTTKSSSS was tested. Which antigen binding call did it give?
Its antigen binding call is “no binding”.

DRGGDSSS was tested. Which antigen binding call did it give?
The antigen binding call was “binds”.

For DKGGSDVV, which antigen binding call is on record?
The antigen binding call was “no binding”.

With STRGADAV as the variant, how does the antigen binding call read?
Its antigen binding call is “no binding”.

How did the antigen binding call turn out when DKEEADGV was run?
The antigen binding call was “no binding”.

With FRTGDAWV as the variant, how does the antigen binding call read?
The antigen binding call was “binds”.

How did the antigen binding call turn out when FRTGDSLV was run?
The antigen binding call was “binds”.

How did the antigen binding call turn out when VATGDSLV was run?
Its antigen binding call is “no binding”.

With FRAGGAWV as the variant, how does the antigen binding call read?
The antigen binding call was “binds”.

FRTGDDWV was tested. Which antigen binding call did it give?
Its antigen binding call is “no binding”.

How did the antigen binding call turn out when FRTGDDLV was run?
The antigen binding call was “no binding”.

With FRAGSAVV as the variant, how does the antigen binding call read?
Its antigen binding call is “binds”.

With SKTKSDVV as the variant, how does the antigen binding call read?
Its antigen binding call is “no binding”.

How did the antigen binding call turn out when SAREGSSA was run?
The antigen binding call was “no binding”.

How did the antigen binding call turn out when DEARGAGD was run?
The antigen binding call was “no binding”.

FATKGAWV was tested. Which antigen binding call did it give?
Its antigen binding call is “no binding”.

For FRGRDVVV, which antigen binding call is on record?
The antigen binding call was “no binding”.

FRRGGAVV was tested. Which antigen binding call did it give?
Its antigen binding call is “binds”.

FRTKGAWV was tested. Which antigen binding call did it give?
The antigen binding call was “binds”.

How did the antigen binding call turn out when FRRGGAWV was run?
Its antigen binding call is “binds”.

Which antigen binding call does the source give for AARETVGA here?
Its antigen binding call is “no binding”.

How did the antigen binding call turn out when STAESDLD was run?
The antigen binding call was “no binding”.

With YRGRGFGS as the variant, how does the antigen binding call read?
Its antigen binding call is “binds”.

With YRGRGFAS as the variant, how does the antigen binding call read?
Its antigen binding call is “binds”.

How did the antigen binding call turn out when YAGRSFGS was run?
Its antigen binding call is “no binding”.

For YAGRGFGF, which antigen binding call is on record?
The antigen binding call was “no binding”.

Which antigen binding call does the source give for YAAAAFGY here?
Its antigen binding call is “no binding”.

For YRGRGFGF, which antigen binding call is on record?
Its antigen binding call is “binds”.

Which antigen binding call does the source give for YRGRGFGY here?
Its antigen binding call is “binds”.

DAGGGAVV was tested. Which antigen binding call did it give?
Its antigen binding call is “no binding”.

Which antigen binding call does the source give for YATGDDVA here?
The antigen binding call was “no binding”.

For DGGGNDLV, which antigen binding call is on record?
Its antigen binding call is “no binding”.

For VATRGYLV, which antigen binding call is on record?
The antigen binding call was “no binding”.

Which antigen binding call does the source give for AARADDVD here?
The antigen binding call was “no binding”.

YRGRGVGF was tested. Which antigen binding call did it give?
The antigen binding call was “binds”.

How did the antigen binding call turn out when SRGKSFGS was run?
Its antigen binding call is “no binding”.

With YRGKGFGS as the variant, how does the antigen binding call read?
The antigen binding call was “binds”.

DEGKGFGS was tested. Which antigen binding call did it give?
Its antigen binding call is “no binding”.

YAKEGDGV was tested. Which antigen binding call did it give?
Its antigen binding call is “no binding”.

With VGKGDDAA as the variant, how does the antigen binding call read?
The antigen binding call was “no binding”.

How did the antigen binding call turn out when YRGRGASF was run?
The antigen binding call was “binds”.

For VRTEDASF, which antigen binding call is on record?
The antigen binding call was “no binding”.

With YRGRGSSF as the variant, how does the antigen binding call read?
The antigen binding call was “binds”.

YTTGSASF was tested. Which antigen binding call did it give?
Its antigen binding call is “no binding”.

How did the antigen binding call turn out when FRTGDDSF was run?
Its antigen binding call is “no binding”.

How did the antigen binding call turn out when FRTGDSAS was run?
Its antigen binding call is “binds”.

For FRTGDAVS, which antigen binding call is on record?
The antigen binding call was “binds”.

How did the antigen binding call turn out when FRTGDAVF was run?
The antigen binding call was “binds”.

For VTGGDSLV, which antigen binding call is on record?
Its antigen binding call is “no binding”.

With FKTRDFAY as the variant, how does the antigen binding call read?
Its antigen binding call is “no binding”.

Which antigen binding call does the source give for VEKEGDVY here?
Its antigen binding call is “no binding”.

How did the antigen binding call turn out when DATGGASD was run?
The antigen binding call was “no binding”.

With YRAGGYVD as the variant, how does the antigen binding call read?
Its antigen binding call is “binds”.

Which antigen binding call does the source give for YRRGGYVD here?
The antigen binding call was “no binding”.

AKGEDSVF was tested. Which antigen binding call did it give?
The antigen binding call was “no binding”.

How did the antigen binding call turn out when YRRRGYVF was run?
The antigen binding call was “binds”.

With YKRRSSVF as the variant, how does the antigen binding call read?
Its antigen binding call is “binds”.

For YRAGGYVF, which antigen binding call is on record?
The antigen binding call was “binds”.

Which antigen binding call does the source give for SEARSSSF here?
The antigen binding call was “no binding”.

YRRRGAVF was tested. Which antigen binding call did it give?
Its antigen binding call is “binds”.

For YRRRGSVF, which antigen binding call is on record?
The antigen binding call was “binds”.

Which antigen binding call does the source give for VAGGAYLY here?
Its antigen binding call is “no binding”.

DTATADWA was tested. Which antigen binding call did it give?
The antigen binding call was “no binding”.

For YRARSAAV, which antigen binding call is on record?
The antigen binding call was “binds”.

How did the antigen binding call turn out when FRRGDAAV was run?
Its antigen binding call is “binds”.

How did the antigen binding call turn out when YAARGAAV was run?
Its antigen binding call is “no binding”.

For FRARGAAV, which antigen binding call is on record?
The antigen binding call was “binds”.

How did the antigen binding call turn out when YGARNAAV was run?
Its antigen binding call is “no binding”.

Which antigen binding call does the source give for FRAGGAAV here?
The antigen binding call was “binds”.

Which antigen binding call does the source give for DTAESSSF here?
The antigen binding call was “no binding”.

For YTGTSDGV, which antigen binding call is on record?
Its antigen binding call is “no binding”.

VEGGGAVV was tested. Which antigen binding call did it give?
Its antigen binding call is “no binding”.

For FRTKDDVY chain 1 E46K, which antigen binding call is on record?
The antigen binding call was “no binding”.

How did the antigen binding call turn out when SEARSAAV was run?
The antigen binding call was “no binding”.

With DRAGDAAV as the variant, how does the antigen binding call read?
Its antigen binding call is “no binding”.

How did the antigen binding call turn out when FRARSAAV was run?
The antigen binding call was “binds”.

How did the antigen binding call turn out when FRAGGSGD was run?
The antigen binding call was “binds”.

Which antigen binding call does the source give for FREGGSGD here?
Its antigen binding call is “no binding”.

Which antigen binding call does the source give for FAAGGSGD here?
The antigen binding call was “no binding”.

For FRKGGSGD, which antigen binding call is on record?
Its antigen binding call is “binds”.

For VGETSYVD, which antigen binding call is on record?
Its antigen binding call is “no binding”.

With SKERGDGA as the variant, how does the antigen binding call read?
The antigen binding call was “no binding”.

Which antigen binding call does the source give for SAAGGAGA chain 1 L45S here?
The antigen binding call was “no binding”.

SKAKGFGV was tested. Which antigen binding call did it give?
The antigen binding call was “no binding”.

How did the antigen binding call turn out when SKAGGAGA was run?
The antigen binding call was “binds”.

How did the antigen binding call turn out when SKAKGSGA was run?
Its antigen binding call is “binds”.

How did the antigen binding call turn out when SGEEGSGA was run?
The antigen binding call was “no binding”.

Which antigen binding call does the source give for SKAGGVGA here?
Its antigen binding call is “no binding”.

Which antigen binding call does the source give for SKAKGSGV here?
The antigen binding call was “binds”.

For SKTKSSGA, which antigen binding call is on record?
Its antigen binding call is “no binding”.

Which antigen binding call does the source give for SKRKSSGA here?
The antigen binding call was “no binding”.

Which antigen binding call does the source give for SKTRGAGV here?
The antigen binding call was “no binding”.

For SKKRGSGA, which antigen binding call is on record?
The antigen binding call was “binds”.

VAATADAV was tested. Which antigen binding call did it give?
Its antigen binding call is “no binding”.

Which antigen binding call does the source give for VAGTSDGA here?
Its antigen binding call is “no binding”.

DATGGFGV was tested. Which antigen binding call did it give?
The antigen binding call was “no binding”.

DAGEGFVA was tested. Which antigen binding call did it give?
The antigen binding call was “no binding”.

VEEEAFAV was tested. Which antigen binding call did it give?
The antigen binding call was “no binding”.

With VTGEDSLV as the variant, how does the antigen binding call read?
The antigen binding call was “no binding”.

Which antigen binding call does the source give for VETGNSGA here?
Its antigen binding call is “no binding”.

Which antigen binding call does the source give for YRERGAAF here?
The antigen binding call was “binds”.

YRERGAGF was tested. Which antigen binding call did it give?
Its antigen binding call is “binds”.

DRGRDDAA was tested. Which antigen binding call did it give?
Its antigen binding call is “no binding”.

With DAKEGDLV as the variant, how does the antigen binding call read?
The antigen binding call was “no binding”.

For YRTKASLD, which antigen binding call is on record?
The antigen binding call was “binds”.

With YRAKGSLD as the variant, how does the antigen binding call read?
Its antigen binding call is “binds”.

DATGGSLD was tested. Which antigen binding call did it give?
Its antigen binding call is “no binding”.

Which antigen binding call does the source give for YREKGSLD here?
The antigen binding call was “binds”.

For YRTGGSLD, which antigen binding call is on record?
Its antigen binding call is “binds”.

DTREGDVA was tested. Which antigen binding call did it give?
Its antigen binding call is “no binding”.

Which antigen binding call does the source give for STAESDGA here?
The antigen binding call was “no binding”.

For VGEGGDAY, which antigen binding call is on record?
The antigen binding call was “no binding”.

For VAEKGFLV, which antigen binding call is on record?
Its antigen binding call is “no binding”.

For SRRETFVF, which antigen binding call is on record?
The antigen binding call was “no binding”.

Which antigen binding call does the source give for DGGTNDVA here?
The antigen binding call was “no binding”.

For VAGTDAGD, which antigen binding call is on record?
Its antigen binding call is “no binding”.

With FKGEGSLY as the variant, how does the antigen binding call read?
Its antigen binding call is “no binding”.

With VKGRASGY as the variant, how does the antigen binding call read?
The antigen binding call was “no binding”.

How did the antigen binding call turn out when FKGRGSLY was run?
Its antigen binding call is “binds”.

With FKGRGSGY as the variant, how does the antigen binding call read?
The antigen binding call was “binds”.

For YTRGASGA, which antigen binding call is on record?
The antigen binding call was “no binding”.

For YKRGASLA, which antigen binding call is on record?
The antigen binding call was “binds”.

YTRGAAVA was tested. Which antigen binding call did it give?
The antigen binding call was “no binding”.

With YTRGADVA as the variant, how does the antigen binding call read?
The antigen binding call was “no binding”.

How did the antigen binding call turn out when YTRGAALA was run?
The antigen binding call was “no binding”.

With YKRGASVA as the variant, how does the antigen binding call read?
The antigen binding call was “binds”.

How did the antigen binding call turn out when YRTAGAGD was run?
Its antigen binding call is “binds”.

For YRTAGSGD, which antigen binding call is on record?
Its antigen binding call is “binds”.

YRTAGSSD was tested. Which antigen binding call did it give?
Its antigen binding call is “binds”.

How did the antigen binding call turn out when YRTAGAAD was run?
The antigen binding call was “binds”.

Reference: the emibetuzumab library of Makowski et al. (2022)
